Bioassay records: PubChem, National Center for Advancing Translational Sciences (NCATS)
This is a sample that favours compounds with a hit; in the whole collection about 1.5% have one here.
GALK inhibitor = blocks human galactokinase activity | 270,000 tested, 0.007% active | Potency, µM (series often up to 57.5 µM), for inactives: at the top dose activity change, negative = inhibition, most hits filed as inhibitors | Purified GALK, Kinase-Glo residual ATP luminescence; note: potency is the fitted concentration of half-maximal effect
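GALK at 5 nM final was combined with compound, 35 uM ATP and 100 uM galactose in HEPES pH8.0 with MgCl2 and DTT. The reaction ran one hour at room temperature before luminescent ATP detection.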
Giardia kill = kills Giardia lamblia; Giardia lamblia trophozoite viability; AID 540267; activity change, % at 7.66 µM, hits read low; 340,000 tested, 0.15% active; in the data active = activity change below about -80%; inconclusive = between about -30% and that limit;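 note: parasites exposed to compound for two days anaerobically before the ATP read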
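Giardia trophozoites, 100 cells per well, were exposed to compounds for 48 hrs at 37 deg C under anaerobic conditions; viability was then read as ATP content by bioluminescence after 15-30 min at room temperature.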
TrxR1 inh = rat TrxR1 inhibition; recombinant rTrxR1, NADPH fluorescence consumption, selenite substrate; Potency, µM (highest dose often 114 µM), for the others: top-dose activity change, negative = inhibition, actives largely listed as inhibitors; 390,000 tested, 1% active; AID 588453; note: potency is the fitted concentration of half-maximal effect; nearly all actives have a fitted effect of over 65% in size
Target sequence (O89049 whole entry, looked up): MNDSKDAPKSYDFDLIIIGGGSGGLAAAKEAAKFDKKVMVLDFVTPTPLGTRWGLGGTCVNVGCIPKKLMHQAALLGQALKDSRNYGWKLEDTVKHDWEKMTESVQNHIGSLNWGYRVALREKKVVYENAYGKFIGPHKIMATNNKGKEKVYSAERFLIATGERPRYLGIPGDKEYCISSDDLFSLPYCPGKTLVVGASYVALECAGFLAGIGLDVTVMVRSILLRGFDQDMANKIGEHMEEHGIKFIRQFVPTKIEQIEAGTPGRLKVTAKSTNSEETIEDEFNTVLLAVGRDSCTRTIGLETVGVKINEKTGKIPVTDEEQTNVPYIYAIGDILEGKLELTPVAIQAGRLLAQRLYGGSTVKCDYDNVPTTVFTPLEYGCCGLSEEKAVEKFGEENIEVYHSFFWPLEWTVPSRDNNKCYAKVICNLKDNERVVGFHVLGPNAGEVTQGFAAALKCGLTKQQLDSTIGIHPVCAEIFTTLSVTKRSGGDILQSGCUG
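Rat TrxR1 (90 nM in the dispensed reagent) was pre-reduced with 400 uM NADPH for 5 min at room temperature, then incubated with compound for 15 min. After 400 uM selenite was added, NADPH fluorescence (Ex 340/Em 450 nm) was followed for 8 min.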
TrxR1 substrate = rat thioredoxin reductase 1 substrate activity | O89049 | purified TrxR1 substrate turnover, NADPH consumption readout | Potency, µM (series often up to 114 µM), for the others: at the highest dose activity change, negative = substrate turnover | 390,000 tested, 0.01% active | AID 588456; note: potency is the fitted concentration of half-maximal effect; nearly all actives have a fitted effect of over 50% in size
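Rat TrxR1, dispensed at 90 nM, was prereduced with 400 uM NADPH (final) for 5 min at ~22 deg C, then incubated with compound 15 min before 400 uM selenite. A first-read NADPH fluorescence drop versus no-compound background flagged substrates.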
Coupling enz = inhibits coupling enzyme system, counter-screen for aldolase hits. coupling enzyme system counterscreen, AmpLite Red fluorescence. activity change, negative = inhibition, % at 58.2 µM, hits read low. 290,000 tested, 0.67% active. AID 2472; in the data active = activity change below about -30%
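Activity here indicates interference with the coupling reaction, not aldolase inhibition. Compounds at 57.5 uM final met coupling enzymes for 10 min at RT; substrate and AmpLite Red detection followed, with a 525/598 nm fluorescence read after 20 min.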
PI4K2A block = blocks human PI4K2A kinase activity; Q9BTU6; purified PI4K2A, ADP-Glo luminescence, 1 h; hits give low values; activity change, negative = inhibition, % at 76.9 µM; 420,000 tested, 0.13% active; AID 1346378; in the data active = activity change below about -50%; inconclusive = mostly about -30% to -49%;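 note: -100% = wells without enzyme as full effect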
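Compounds are screened against recombinant PI4K2A using PI as substrate and ATP, the latter dispensed at 300 microM. Reactions run one hour at ambient temperature before ADP-Glo detection; full inhibition defined by wells lacking enzyme.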
An asterisk follows results filed as active; ? = inconclusive; nt = no result shown; ! = repeats disagree; [ ] = remark or other dose. Unless noted, calls come from the whole dose curve; as a rule, active = well fitted curve in the direction sought with a large enough effect; inconclusive = small, poorly fitted or top-dose-only effect, or another doubt; inactive = no such curve, though single readings can be large; an effect the other way counts as inactive or inconclusive. Unless noted, % is set by controls: 0 for no effect and ±100 for the full control effect.

SMILES | GALK inhibitor | Giardia kill | TrxR1 inh | TrxR1 substrate | Coupling enz | PI4K2A block
COc1ccc(C(=O)Nc2ccccc2C(=O)N/N=C/c2cccc3ccccc23)cc1 | nt | -95.4* | 35.4% | 12.5% | 0.8 | -12.5
CCOC(=O)N1CCN(c2cc(NCCC(=O)O)c3c4c(onc24)-c2ccccc2C3=O)CC1 | 2.0% | -1.9 | -35.6% | -14.8% | -53.6* | -57.1*
CC(C)C(=O)Nc1cccc(S(=O)(=O)NC2=NCCC2)c1 | nt | nt | nt | nt | nt | 1.3
O=C(Nc1cccc(O)c1)c1cc(-c2ccc3c(c2)OCO3)on1 | 13.8% | -82.2* | 24.5% | 7.7% | -1.7 | -71.6*
CN(C)/N=C/c1ccc(Sc2ccc([N+](=O)[O-])cc2[N+](=O)[O-])o1 | 0.0% | -4.9 | 50.1µM* | -5.0% | -6.3 | 12.5
COc1ccc(S[C@]2(C(=O)N3CCCC3)CC(=O)N(P(=O)(OC)OC)[C@@H]2c2ccc(OC)cc2)cc1 | nt | nt | nt | nt | nt | -6.1
O=C1C(=Cc2cccs2)C(=O)c2ccccc21 | -0.3% | 10.2 | -12.5% | 6.9%[0.457 µM] | 6.3 | ?
Oc1ccc(CNc2ccc(F)cc2)c2cccnc12 | 5.3% | 7.6 | 0.631µM* | 4.3% | -16.0 | -4.2
CN(Cc1ccccc1)/[N+]([O-])=N/Oc1ccc([N+](=O)[O-])cc1[N+](=O)[O-] | nt | nt | 2.82µM* | -4.4% | nt | nt
O=C(COc1ccccc1C(=O)Nc1cccc([N+](=O)[O-])c1)Nc1ccc(Br)cc1 | nt | nt | 36.4% | 4.9% | nt | nt
CS(=O)(=O)c1ccc(C(=O)Nc2nc(-c3ccco3)c(-c3ccco3)s2)cc1 | nt | 11.6 | 14.1µM* | -19.7% | nt | ?
C/C(C=NNC(=O)c1cc(-c2ccc(Cl)cc2)n[nH]1)=C\c1ccccc1 | nt | nt | nt | nt | nt | -3.3
Cc1cc(=O)n2c(C(=O)Nc3ccc(F)c(Cl)c3)c(C(=O)Nc3cccc(C)c3C)sc2n1 | nt | nt | 14.5% | 3.1% | nt | 0.0
COc1ccc(NC(=O)CN2CCN(Cc3ccc4c(c3)OCO4)CC2)cc1OC | -0.1% | 9.8 | 7.8% | -0.7% | -38.3* | 22.9
C/C(=N\O)C(=O)C(CN1CCCCC1)CN1CCCCC1 | 0.0% | -13.4 | 0.447µM* | 20.0%[57.1 µM] | -1.4 | -0.8
O=C(CCS(=O)(=O)c1cccc2nonc12)Nc1c(F)cccc1F | nt | nt | 31.6µM* | 9.7%[2.29 µM] | nt | 5.1
COc1cccc(O)c1O | nt | nt | nt | nt | -32.7* | nt
C[C@H]1Cc2c(COc3ccccc3)nc3c(c2CO1)CN(S(=O)(=O)c1ccc2c(c1)OCCN2C)CC3 | nt | nt | nt | nt | -0.2 | nt
O=C(OCc1cccc([N+](=O)[O-])c1)c1cnccn1 | -3.2% | -23.8 | 7.3% | -0.9% | 1.3 | -6.8
COC(=O)CSc1ccccc1C(=O)OC | -0.2% | 10.1 | 7.7% | 4.4% | 3.2 | 5.5
c1ccc2oc(SCc3cn4ccsc4n3)nc2c1 | 3.6% | -6.1 | 13.1%[57.1 µM] | -8.6% | 2.9 | -12.0
Cc1cccc(NCCC(=O)c2ccc([N+](=O)[O-])cc2)c1C | 0.8% | -3.4 | 4.47µM* | 0.3% | 0.6 | 21.0
CC(=O)Nc1cn(-c2ccccc2)nc1-c1ccccc1 | 2.5% | -4.3 | 11.1% | -4.1% | -0.7 | 9.2
COc1cc2c(NC3CCN(C)CC3)nc(N3CCCN(C)CC3)nc2cc1OCC1CCCCN1 (centres undefined) | nt | nt | ? | 95.1% | nt | nt
COc1cc(-c2coc3cc(OC)c(OC)c(OC)c3c2=O)cc(OC)c1OC | nt | nt | nt | nt | 0.0 | nt
SMILES | GALK inhibitor | Giardia kill | TrxR1 inh | TrxR1 substrate | Coupling enz | PI4K2A block
CC(=O)/C(CN1CCCCC1)=N\O | 4.5% | 0.2 | 10.4% | 10.1% | 6.8 | -1.9
O=C(COC(=O)c1nc(Cl)c(Cl)c(Cl)c1Cl)NCc1ccccc1 | nt | 8.2 | 44.7µM* | -7.5% | nt | -3.4
Cc1cccc(C)c1NC(=O)CSc1nnc(-c2ccco2)c(-c2ccco2)n1 | -0.7% | 5.2 | 3.16µM* | 3.8% | 3.8 | -22.3
CSc1ccc(-c2cnc(N3CCC(C(N)=O)CC3)s2)cc1 | nt | nt | nt | nt | nt | -3.1
Cc1ccc(C)c(C(=O)NCCN(C)C)c1 | 0.1% | -12.5 | 10.5% | 6.6% | 2.0 | 3.3
C/C(CCc1oc2ccccc2c1-c1ccc(C)o1)=N/O | 2.1% | -7.5 | ? | 2.9% | -8.7 | -7.8
CN1c2cccc3cccc(c23)N(C)C1c1cccs1 | -1.4% | 1.2 | 8.9%[57.1 µM] | -1.0%[57.1 µM] | -37.0* | -0.2
O=C1C2C3C=CC(C3)C2C(=O)N1Cc1ccccc1 (centres undefined) | -0.3% | 11.8 | 11.2% | 4.0% | 5.8 | 6.9
NC(=O)/C(=C/c1ccco1)NC(=O)c1ccc(Br)o1 | nt | -9.3 | 11.2µM* | -4.5% | nt | -9.4
Cc1cc(C)c(S(=O)(=O)Nc2ccc[nH]c2=O)c(C)c1 | 0.6% | -4.5 | 17.8% | 4.2%[57.1 µM] | -71.7* | 7.4
C=C1C(=O)C23C(O)C1CCC2C12CCCC(C)(COC(C)=O)C1C(O)C3(O)OC2 (centres undefined) | nt | -7.3 | 7.08µM* | -7.4% | nt | 1.7
O=C(OCc1ccc([N+](=O)[O-])cc1Cl)c1cnccn1 | -3.2% | 4.8 | 22.4µM* | 4.7% | 0.1 | 0.8
CCN(CC)c1ccc(N=Cc2ccccc2[N+](=O)[O-])cc1 | nt | -8.0 | 70.8µM* | -17.1% | -19.3 | -11.9
COc1ccc(-c2nnn3c2Cn2c4ccccc4c(=O)n2[C@@H](C(C)C)C3)cc1 | nt | nt | nt | nt | nt | 1.7
COc1cc(C(C#N)N2CCOCC2)ccc1O (centres undefined) | 1.7% | -3.8 | -4.8% | -5.7% | -34.8* | 2.8
COc1ccc(C2C3C=CCC(C)C3C(=O)N2Cc2ccccc2)cc1Cl (centres undefined) | nt | 14.5 | -6.9% | 0.3% | 4.7 | nt
COc1cc(CNC2CCCC2)cc(Cl)c1OCc1ccccc1Cl | 4.7% | 7.8 | 89.1µM* | -5.0% | 0.8 | 2.6
COc1ccc(OC)c(NC(=O)c2nc(S(=O)(=O)Cc3ccc(F)cc3)ncc2Cl)c1 | nt | nt | 0.708µM* | 1.0% | nt | 5.4
O=C(O)c1cccc(N2C(=O)c3cccc4cccc(c34)C2=O)c1 | -6.8% | 18.1 | -15.2%[57.1 µM] | 1.6%[57.1 µM] | 3.9 | 4.5
CC(C)c1ccc(N2C(=O)CC(Sc3ncn[nH]3)C2=O)cc1 (centres undefined) | 0.6% | -2.7 | ? | -20.3%[11.4 µM] | 4.8 | 5.9
CC(=O)ON(C(C)=O)c1ccc(/C=C2/C=Cc3ccccc32)cc1 | nt | nt | ? | -2.0% | nt | nt
